Screening results deposited in PubChem by several laboratories.
PrPC surface inh = cell surface PrPC inhibition, primary TR-FRET screen | P04156 | TR-FRET read-out | inhibition, % at 13.8 µM | 0.43% of 370,000 active | AID 720596; in the data active means inhibition above about 24%; further: 0% = median of the test wells and 100% = reference compound wells
PfHsp40 yeast = rescue of PfHsp40-mediated yeast toxicity. S. cerevisiae expressing PfHsp40, growth rescue, ATP luminescence. growth rescue, % at 12.5 µM. 0.68% of 340,000 active. AID 504582; in the data active means growth rescue above about 28%, passing the limit was not always enough; inconclusive means no clear call, values can overlap the other calls;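 further: yeast W303a lacking pdr1 and pdr3 grown in galactose medium; growth measured after three days at 30 °C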
SSB-PriA inh = inhibitors of Klebsiella pneumoniae PriA binding to SSB C-terminal tail; 0.6% of 430,000 active; inhibition, % at 33 µM; AID 1272365; AlphaScreen SSBct-PriA binding, biotinylated peptide; in the data active means inhibition mostly above about 37%, no sharp cut-off; inactive means mostly below about 20%;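 further: plate controls were negative control peptide for no effect and reference peptide for full effect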
PrP UTR inh = suppresses PrP 5' UTR mRNA reporter expression; cell-based PrP 5' UTR mRNA reporter, plate reader; inhibition, % (test concentration not listed); 0.35% of 340,000 active; in the data active means inhibition above about 52%; further: 0 = median of the neutral control wells
Vc quorum ag = inducers of Vibrio cholerae quorum light production without autoinducers | 0.16% of 350,000 active | V. cholerae BH1578 lux reporter, luminescence, 6 h | activation, % at 18.7 µM | AID 588436; in the data active means activation mostly above about 9.7%, no sharp cut-off; inconclusive means no clear call, values can overlap the other calls; inactive means mostly below about 3.7%
SARS 3CLpro inh-1 = SARS-CoV 3CLpro protease inhibition; inhibition, % at 6 µM; recombinant SARS-CoV 3CLpro, quenched FRET peptide cleavage; 0.14% of 290,000 active; in the data active means inhibition above about 12%
SARS 3CLpro inh-2 = confirmation of SARS coronavirus 3C-like protease inhibitors. 36% of 380 active. QFRET protease activity assay, 3CLpro. inhibition, % at 6 µM. shares compounds with SARS 3CLpro inh-1. AID 1879; in the data active means inhibition above about 13%
An asterisk follows results filed as active; i = inactive; ? = inconclusive; . = not tested or not shown. In the library only some 1.6% were active in any assay of this set; here they are far more common.

SMILES	PrPC surface inh	PfHsp40 yeast	SSB-PriA inh	PrP UTR inh	Vc quorum ag	SARS 3CLpro inh-1	SARS 3CLpro inh-2
CN(C)c1nc(N)nc(-c2nc3ccccc3s2)n1	-5	0	-3	-58	7	13*	-6
O=C(NCCCn1ccc2cccnc21)Nc1ccccc1	.	.	-7	.	.	.	.
Cc1ccccc1C(=O)NCCn1ncc2c(NCCc3ccccc3)ncnc21	.	.	0	.	.	.	.
FC(F)(F)c1cccc(NC(=S)NNC(=S)NCc2ccccc2)c1	2	1	8	-36	i	14*	2
COc1cccc(Cn2c(=O)c3sccc3n(Cc3ccc(OC)c(F)c3)c2=O)c1	.	.	-9	.	.	.	.
CC1CCN(C(=O)C2CCC(CNc3c(N4CCCCC4)c(=O)c3=O)CC2)CC1 (stereo unspecified)	4	-1	-1	-22	3	5	.
CC(NC(=O)CCl)c1ccc(Cl)c(Cl)c1 (stereo unspecified)	-4	-1	-11	-7	-2	20*	40*
CC(C)c1ccc(NC(=O)CSc2nc3ccsc3c(=O)n2Cc2ccc(C(=O)O)cc2)cc1	-7	1	-20	2	0	13*	5
CC1CCC2C(=O)N(c3cc(Cl)ccc3OC(=O)c3ccco3)C(=O)C2C1 (stereo unspecified)	-6	0	6	-12	0	46*	60*
Cc1ccc(SCC(=O)Nc2nc(-c3ccc(F)cc3)cs2)cc1	.	.	-30	.	.	.	.
CCCS(=O)(=O)N1CCN(c2ncnc3c2nnn3-c2cccc(OC)c2)CC1	.	.	-5	.	.	.	.
CCCN(CCC)CCCNC(=O)C1c2cc(OC)c(OC)cc2C(=O)N(C)C1c1cccs1 (stereo unspecified)	-2	1	-7	3	i	-2	.
COC(=O)C1=C(C)NC(=S)NC1c1ccc(-c2ccccc2C(=O)OC)o1 (stereo unspecified)	7	-2	2	-26	0	13*	-5
O=C(NCC(=O)N1CCN(Cc2ccccc2)CC1)c1ccc(Br)cc1	-7	0	-8	-11	-1	12*	2
O=C(/C=C/c1c(F)cccc1Cl)Nc1cccnc1	-5	-1	1	-72	-1	20*	16*
Cc1ncn(CCNC(=O)c2csc(-c3ccccc3)n2)c(=O)c1C	.	.	-23	.	.	.	.
O=C(NN=Cc1cc2c3c(c1O)CCCN3CCC2)c1ccccc1O	.	.	78	.	.	.	.
O=C(NCc1nnnn1-c1ccc(F)cc1)Nc1ccc(Cl)c(Cl)c1	.	.	-9	.	.	.	.
COc1ccc2cc(C3(C)NC(=O)N(CC(=O)NCc4ccco4)C3=O)ccc2c1 (stereo unspecified)	5	0	2	2	i	16*	12*
Cc1ccc2[nH]c3c(c2c1)CN(C(=O)CN1c2ccc(F)cc2CCC1C)CC3 (stereo unspecified)	-4	0	9	-10	i	44*	28*
Cn1cc(C(=O)Nc2ccc(F)c(C(F)(F)F)c2)c2[nH]c(=O)n(-c3ccc(Cl)cc3)c(=O)c21	.	.	-4	.	.	.	.
COc1ccc(-c2cc(N)n(S(=O)(=O)c3c(F)c(F)c(F)c(F)c3F)n2)cc1OC	-5	0	2	-18	0	14*	2
O=C(Nc1ccccc1F)c1cc(C2CCN(C(=O)c3ccno3)CC2)[nH]n1	.	.	0	.	.	.	.
CC(=O)c1ccc(C(=O)N(CCCN2CCOCC2)c2nc3c(F)cc(F)cc3s2)cc1	.	.	26	.	.	.	.
CC(C)c1ccc(S(=O)(=O)Nc2ccc(SC(F)F)cc2)cc1	21	?	-4	-17	0	13*	5
SMILES	PrPC surface inh	PfHsp40 yeast	SSB-PriA inh	PrP UTR inh	Vc quorum ag	SARS 3CLpro inh-1	SARS 3CLpro inh-2
CSc1nsc(NC(=O)OCc2ccc(Cl)cc2)n1	6	3	-41	-34	0	13*	3
COC(=O)c1cc2sccc2n1CC(=O)Nc1ccc(OC)c(OC)c1OC	-7	0	0	-26	i	14*	-4
O=C(Nc1c2c(nn1-c1cccc(Cl)c1)CS(=O)(=O)C2)c1ccc2c(c1)OCO2	2	1	0	-4	0	13*	1
COc1c(Cl)cc(C(=O)NN)cc1Cl	3	-1	2	-6	-1	16*	17*
N#CC1=C2N=C(N)c3ccccc3N2C2=C(C(=O)CCC2)C1c1ccc(F)cc1 (stereo unspecified)	-9	0	3	.	i	3	.
Cn1c2ccccc2c2cc(C=NNC(=O)c3ccc(O)cc3O)ccc21	.	.	-17	.	.	.	.
Oc1ccc(Cl)cc1Cc1cc(Cl)ccc1O	1	234*	5	-3	i	13*	7
CN(CCc1ccccc1)C(=O)c1cc(COc2cccc(C(F)(F)F)c2)on1	-7	0	-52	-22	-1	13*	7
O=C1c2[nH]nc(-c3ccccc3O)c2C(c2ccccc2F)N1Cc1ccco1 (stereo unspecified)	-5	1	16	2	0	13*	2
Cc1nc2ccc(NC(=O)CCSc3ccccc3)cc2c(=O)n1-c1ccc(F)cc1	.	.	-13	.	.	.	.
COc1ccc(C(=O)NC(=C(Cl)Cl)S(=O)(=O)c2ccc(C)cc2)cc1	0	1	-5	-19	-1	9	.
COc1ccc(SCC(=O)N2CCN(c3ccccc3)CC2)cc1	.	.	4	.	.	.	.
O=C(OCC(=O)N1c2ccccc2Sc2ccccc21)c1cccnc1	6	0	-3	-26	0	21*	22*
O=C(Oc1cccnc1)c1ccccc1[N+](=O)[O-]	3	0	0	-10	-1	20*	51*
COc1ccc(C2CC(c3cccs3)=NN2C(=O)CCl)cc1OC (stereo unspecified)	-4	0	-16	-6	0	74*	81*
CC1=Nc2cccc3cccc(c23)N1C	-7	0	7	-8	0	13*	-5
COc1ccccc1OCCNC(=O)c1ccco1	-2	-1	0	-18	i	-1	.
COCCCN1C(=O)c2[nH]nc(-c3cc(C)cc(C)c3O)c2C1c1ccc(O)c(OC)c1 (stereo unspecified)	0	1	3	-22	0	-2	.
COc1ccc(CC2NCCC3(O)CCCCC23)cc1 (stereo unspecified)	1	0	3	-12	0	-3	.
O=C(COc1ccccc1F)Nc1ccc2c(c1)CN(C(=O)c1cccs1)CC2	.	.	-4	.	.	.	.
COC(=O)c1ccsc1NC(=O)c1cc(=O)c2ccccc2o1	.	.	-3	.	.	.	.
CC[C@@]12C(=O)N(c3cccc(F)c3)C(=O)N1[C@H](c1ccc(F)cc1)[C@@H]1C(=O)N(C3CCCCC3)C(=O)[C@@H]12	.	2	3	-22	i	16*	8
O=C(O)c1ccc(CN(Cc2ccccc2)S(=O)(=O)c2ccc(Cl)cc2)cc1	0	2	10	-26	0	13*	4
Cc1ccc(C)c(OC(C)C(=O)Nc2nccs2)c1 (stereo unspecified)	3	0	-10	-13	0	13*	0
